Assay results from PubChem BioAssay (EPA / NIEHS).
Results filed as inconclusive are left out. Calls of active or inactive are those of the source. How the source made its calls: active means hit-call score of the fitted dose curve at least 0.9, where 1 is the maximum; inconclusive means response in the unintended direction; inactive means score below 0.9.

Experiment: Tanguay_ZF_120hpf_SWIM_legacy: (Legacy) Oregon State University Tanguay Lab 120 Hour Post-fertilization zebrafish Assay for Swim Bladder Malformation (AID 2283654);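 further: swim bladder malformation in each larva scored yes or no under brightfield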
Method: Tanguay_ZF_120hpf_legacy is a whole embryo, multiplexed endpoint assay using zebrafish larvae exposed for 120 hours post fertilization on a 96-well plate.Tanguay_ZF_120hpf_SWIM_legacy is one of one assay component(s) measured or calculated from the Tanguay_ZF_120hpf_legacy assay. It is designed to make measurements of zebrafish development as detected with brightfield microscopy of developing zebrafish embryos.Data from the assay component Tanguay_ZF_120hpf_SWIM_legacy was analyzed into 1 assay endpoints. This assay endpoint, Tanguay_ZF_120hpf_SWIM_legacy, was analyzed in the positive analysis fitting direction relative to DMSO as the negative control and baseline of activity. Using a type of morphology reporter, gain-of-signal activity can be used to understand changes in developmentals as they relate to the whole embryo. To generalize the intended target to other relatable targets, this assay endpoint is annotated to the zebrafish development intended target family, where the subfamily is swim bladder morphogenesis.
Zebrafish husbandry: Tropical 5D wild-type adult zebrafish were housed in at an approximate density of 1000 per 100 gallon tank at the Sinnhuber Aquatic Research Laboratory, Oregon State University, Corvallis, OR. Each tank was kept at standard laboratory conditions of 28C on a 14-h light/10-h dark photoperiod in fish water consisting of reverse osmosis water supplemented with a commercially available salt (Instant Ocean). Spawning funnels were placed into the tanks the night prior, and embryos were collected and staged. To increase bioavailability, the chorion was enzymatically removed using pronase (63.6mg/ml, >/= 3.5U/mg, Sigma-Aldrich: P5147) at 4 hours post fertilization (hpf) using a custom automated dechorionator.Chemical exposures: Six hpf dechorionated embryos were placed 1 embryo per well in a 96-well plate prefilled with 90 ul of EM using automated embryo placement systems (AEPS). Ten microliters of each row of dilution plate 2 was added to 2 exposure plates. The final DMSO concentration used was 0.64% (vol/vol). Thirty-two embryos were also exposed to 5uM trimethyltin chloride (positive control). Plates were sealed to prevent evaporation and foil covered to reduce light exposure and kept in a 28C incubator. Embryos were statically exposed until 120 hpf. At 24 hpf, embryos were assessed for photomotor response using a custom photomotor response analysis tool (PRAT) and for developmental toxicity endpoints (MO24: mortality at 24 hpf, DP: developmental progression, SM: spontaneous movement, and NC: notochord distortion). At 120 hpf, locomotor activity was measured using Viewpoint Zebralab and assessed for 18 endpoints. Zebrafish acquisition and analysis program (ZAAP), a custom program designed to inventory, acquire, and manage zebrafish data, was used to collect developmental endpoints as either present or absent (i.e., binary responses were recorded). If mortality occurred for an embryo (at either 24 or 120 hpf), the non-mortality endpoints were not measured.

Row | SMILES | outcome | AC50
1 | Clc1ccc(Cl)c(Cl)c1 | inactive | –
2 | O=P(OCCCl)(OCCCl)OCCCl | inactive | –
3 | Cc1cccc(N)c1N | inactive | –
4 | CCC[CH2][Sn]([Cl])([CH2]CCC)[CH2]CCC | inactive | –
5 | CCN(CC)CCO | inactive | –
6 | Cc1ccc([N+](=O)[O-])cc1 | inactive | –
7 | O=[N+]([O-])c1ccc(Oc2ccc(Cl)cc2Cl)cc1 | inactive | –
8 | N#CC(Br)Br | inactive | –
9 | CC(C)(C)OOC(C)(C)CCC(C)(C)OOC(C)(C)C | inactive | –
10 | CC(C)(C)OOC(=O)c1ccccc1 | inactive | –
11 | Cc1cc(N=Nc2ccccc2C)ccc1N | inactive | –
12 | O=[N+]([O-])C(Br)(CO)CO | inactive | –
13 | CNC(=O)Oc1cccc2c1OC(C)(C)C2 | inactive | –
14 | CCC(C)c1ccc(O)cc1 (stereo not given) | inactive | –
15 | CC(O)CCO (stereo not given) | inactive | –
16 | Nc1cc(Cl)cc(C(=O)O)c1Cl | inactive | –
17 | CN(C)[C@@H]1C(=O)C(C(N)=O)=C(O)[C@@]2(O)C(=O)C3=C(O)c4c(O)cccc4[C@@](C)(O)[C@H]3C[C@@H]12 | inactive | –
18 | CCN(CC)N=O | inactive | –
19 | N#CC(Br)(Br)C(N)=O | inactive | –
20 | Nc1ccc([N+](=O)[O-])cc1 | inactive | –

Row | SMILES | outcome | AC50
21 | O=C(Nc1ccccc1)c1ccccc1I | inactive | –
22 | C=CCc1ccc2c(c1)OCO2 | inactive | –
23 | [Cl-].[Cl-].[Hg+2] | – | 1.02 µM (active)
24 | CC(C)(OOC(C)(C)c1ccccc1)c1ccccc1 | inactive | –
25 | CC(C)(C)C(O)(CCc1ccc(Cl)cc1)Cn1cncn1 (stereo not given) | inactive | –
26 | Nc1ccc(N=Nc2ccccc2)cc1 | inactive | –
27 | Oc1ccccc1Cl | inactive | –
28 | CCCSC(=O)N(CCC)CCC | inactive | –
29 | Nc1ccc(Cc2ccc(N)cc2)cc1 | inactive | –
30 | O=C(O)C1C2CCC(O2)C1C(=O)O (stereo not given) | inactive | –
31 | O=C(Oc1ccc(Br)cc1)N1CCN2CCC1CC2 | inactive | –
32 | CCCCCCCCOC(=O)c1ccc(C(=O)OCCCCCCCC)c(C(=O)OCCCCCCCC)c1 | inactive | –
33 | CC(C)COC(=O)c1ccccc1C(=O)OCC(C)C | inactive | –
34 | CCOC(=O)[C@]1(c2ccccc2)Oc2ccccc2[C@@H]1N | inactive | –
35 | COc1cc(C=O)cc2c1[C@H](COC(N)=O)[C@]1(OC(C)=O)ON2C[C@H]2[C@@H]1N2C(C)=O | inactive | –
36 | CN(C)C(=O)Nc1ccc(Cl)cc1 | inactive | –
37 | Cn1cc(-c2ccccc2)c(=O)c(-c2cccc(C(F)(F)F)c2)c1 | inactive | –
38 | Brc1ccc(Oc2ccccc2)cc1 | inactive | –
39 | COC(=O)Nc1nc2ccccc2[nH]1 | inactive | –
40 | [As]#[In] | inactive | –
